Consider nine compounds from PubChem BioAssay (Tox21).

Unmarked numbers belong to inactive results. Records with an inconclusive call do not appear. The source made the active and inactive calls. Unless noted, calls come from the whole dose curve; as a rule, active = well fitted curve in the direction sought with a large enough effect in the repeat runs; inconclusive = weak or mixed curves; inactive = no such curve, though single readings can be large; an effect the other way counts as inactive or inconclusive.

The target in experiment [1] is Luciferin 4-monooxygenase (Photinus pyralis) (UniProt P08659). The experiment in a line: qHTS assay to identify small molecule inhibitors of firefly luciferase (AID 1224835). Note: nearly all actives have a fitted effect of over 25% in size. Note: potency is the fitted concentration of half-maximal effect. In short, it runs like this:
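Inhibition of purified Photinus luciferase is measured by luminescence. Substrate levels (D-luciferin, ATP) sit at their KM values. Each compound is tested in a concentration series.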

Experiment [2] in a line: qHTS assay to identify small molecule agonists of the constitutive androstane receptor (CAR) signaling pathway - cell viability counter screen (AID 1224836). Note: nearly all actives have a fitted effect of over 45% in size. Note: potency is the fitted concentration of half-maximal effect. The method in brief: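 HepG2 cells stably carrying hCAR and a CYP2B6-2.2kb reporter were plated 4 h, then given compounds at 15 concentrations plus PK11195 (final 0.75 uM). After 23 h at 37 C, viability was read by CellTiter-Fluor fluorescence.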

A short description of experiment [3]: qHTS assay to identify small molecule antagonists of the constitutive androstane receptor (CAR) signaling pathway - cell viability counter screen (AID 1224837). Note: nearly all actives have a fitted effect of over 45% in size. Note: potency is the fitted concentration of half-maximal effect. The method in brief:
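Multiplexed cytotoxicity read-out for the CAR antagonist screen: double-stable HepG2-CYP2B6-hCAR cells co-treated with 50 nM CITCO (final) and compound over 15 concentrations, incubated 23 hr, then assessed by CellTiter-Fluor fluorescence.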
A general note: Quantitative high-throughput screening tests each substance at several concentrations.

Experiment [4] deals with Thyrotropin receptor (Homo sapiens) (UniProt P16473). The experiment in a line: qHTS assay to identify small molecule agonists of the thyroid stimulating hormone receptor (TSHR) signaling pathway (AID 1224843; calls by dose curve; note: % is set by controls: 0 for no effect and ±100 for the full control effect; nearly all actives have a fitted effect of over 45% in size). In short, it runs like this:
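Screening of the Tox21 10K collection used HEK293 cells engineered with TSHR at 800 cells per well. After a 30-min room-temperature compound exposure, HTRF cAMP reagents were added and fluorescence recorded 1 h later.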

Experiment [5] in a line: qHTS assay to identify small molecule agonists of H2AX (AID 1224845; active = well fitted activation curve with a large enough effect in the signal ratio in the repeat runs, not every such curve was filed as active; the % refers to the signal ratio; note: % is set by controls: 0 for no effect and ±100 for the full control effect). In short, it runs like this:
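Phospho-H2AX Ser139 measured by HTRF (ex 320 nm; em 665 and 620 nm) after 24 hr antibody incubation. Compounds, 15 concentrations, 0.76% DMSO, were applied to CHO-K1 cells for 3hr at 37C before lysis.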

Experiment [6] is described as follows: qHTS RealTime-Glo MT Cell Viability Assay in HepG2 cells - 24 hour (AID 1224867). Note: nearly all actives have a fitted effect of over 50% in size. Note: potency is the fitted concentration of half-maximal effect. In short, it runs like this:
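Tox21 10K library screened in qHTS format on HepG2 cells carrying RealTime-Glo reagents. Compounds were added after a 5 h preincubation, and the luminescent signal from continuous culture was measured repeatedly during 40 h treatment.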

Experiment [7] can be described thus: A CellTox Green Cytotoxicity Assay to monitor cytotoxicity in HEK293 cells - 0 hour (AID 1224869). Note: % is set by controls: 0 for no effect and ±100 for the full control effect; nearly all actives have a fitted effect of over 50% in size. In short, it runs like this: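 Cytotoxicity was tracked continuously in HEK293 cells by a DNA-binding dye excluded from viable cells. Compounds were transferred in DMSO 5 h after seeding; fluorescence was recorded at intervals up to 40 h.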
Experiment [8] can be described thus: qHTS RealTime-Glo MT Cell Viability Assay in HepG2 cells - 40 hour (AID 1224870). Note: nearly all actives have a fitted effect of over 50% in size. Note: potency is the fitted concentration of half-maximal effect. In short, it runs like this:
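Real-time viability: cells seeded at 600 per well together with NanoLuc and cell-permeant prosubstrate, compounds added after 5 h incubation. Luminescence tracked at 0, 8, 16, 24, 32 and 40 h of exposure.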

Experiment [9] has as its target Nuclear receptor subfamily 1 group I member 3 (Homo sapiens) (UniProt Q14994). The experiment in a line: qHTS assay to identify small molecule antagonists of the constitutive androstane receptor (CAR) signaling pathway (AID 1224838). Note: % is set by controls: 0 for no effect and ±100 for the full control effect; nearly all actives have a fitted effect of over 40% in size. In short, it runs like this: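 Compounds were titrated across 15 concentrations onto HepG2 cells double-stably expressing hCAR and a CYP2B6-2.2kb reporter, together with 50 nM CITCO (final). After 24 h at 37 C, luciferase activity was measured by luminescence.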

For experiment [10] the target is unchanged. Briefly: qHTS assay to identify small molecule agonists of the constitutive androstane receptor (CAR) signaling pathway (AID 1224839). Note: % is set by controls: 0 for no effect and ±100 for the full control effect; nearly all actives have a fitted effect of over 15% in size. The method in brief: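 HepG2 cells stably expressing hCAR and a CYP2B6-2.2kb luciferase reporter were treated with compounds at 15 concentrations plus 0.75 uM PK11195 (final) for 24 h at 37 C; luminescence was read after ONE-Glo addition.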

The nature of experiment [11]: qHTS assay to identify small molecule antagonists of the estrogen related receptor signaling pathway with the pleiotropic PPARgamma coactivator (PGC) from Tox21 10K library - cell viability counter screen (AID 1224840; active = well fitted cell-killing curve with a large enough effect in the repeat runs, not every such curve was filed as active; note: nearly all actives have a fitted effect of over 40% in size; note: potency is the fitted concentration of half-maximal effect). In short, it runs like this:
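Step one, plate 2,000 PGC/ERR cells per well; step two, incubate 6 h at 37 C/5% CO2; step three, pin-transfer compounds; step four, incubate 17.5 h; step five, add CellTiter-Fluor and read fluorescence after 30 min.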

The nature of experiment [12]: qHTS assay to identify small molecule agonists of the hypoxia (HIF-1) signaling pathway (AID 1224846; active = well fitted activation curve with a large enough effect in the signal ratio in the repeat runs, not every such curve was filed as active; the % refers to the signal ratio; note: % is set by controls: 0 for no effect and ±100 for the full control effect). In short, it runs like this:
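Steps: seed ME-180 HRE-bla cells (2,000/well, 0.5% dialyzed FBS); incubate 5 hrs at 37C; pin-transfer compounds or DMSO; incubate 17 hrs; add LiveBLAzer B/G substrate CCF4-AM; measure reporter activation by FRET.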

Experiment [13] is described as follows: qHTS assay to identify small molecule agonists of the estrogen related receptor signaling pathway with the pleiotropic PPARgamma coactivator (PGC) from Tox21 10K library (AID 1224842). Note: % is set by controls: 0 for no effect and ±100 for the full control effect; nearly all actives have a fitted effect of over 15% in size. The method in brief: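 Luminescence from One-Glo (30 min, room temperature) measured after PGC/ERR cells had 18 h at 37 C with pinned compound (23 nL in DMSO). Cells had been seeded at 2,000 per well and pre-incubated 6 h.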

Experiment [14] can be described thus: qHTS assay to identify small molecule antagonists of the estrogen related receptor (ERR) signaling pathway from Tox21 library (AID 1224848). Note: potency is the fitted concentration of half-maximal effect; nearly all actives have a fitted effect of over 50% in size. The method in brief:
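Antagonist-mode screen of the Tox21 10K library in an NTP-provided ERR reporter cell line; 18 h compound exposure at 37 C, luminescence measured with ONE-Glo.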

Experiment [15] is described as follows: qHTS assay to identify small molecule agonists of the estrogen related receptor (ERR) signaling pathway from Tox21 library (AID 1224849; calls by dose curve; note: % is set by controls: 0 for no effect and ±100 for the full control effect; nearly all actives have a fitted effect of over 15% in size). Particulars: ERR reporter cell line, ONE-Glo luciferase, 18 h. In short, it runs like this: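 Agonist signal is luciferase luminescence from an ERR reporter cell line treated 18 h at 37 C with DMSO-dissolved compounds, read 30 min after ONE-Glo addition at room temperature.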

Experiment [16] is described as follows: qHTS assay to identify small molecule antagonists of the estrogen related receptor signaling pathway with the pleiotropic PPARgamma coactivator (PGC) from Tox21 10K library (AID 1224841; call rule not given here). The method in brief:
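Antagonism in this quantitative HTS is taken from loss of luciferase signal in PGC/ERR cells. Cells (2,000/well) are treated with compounds in DMSO after a 6 h settling period and read by One-Glo luminescence after 18 h.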

Experiment [17] can be described thus: qHTS assay to identify small molecule agonists of the hypoxia (HIF-1) signaling pathway - cell viability counter screen (AID 1224844; calls by dose curve; note: nearly all actives have a fitted effect of over 50% in size; note: potency is the fitted concentration of half-maximal effect). The method in brief: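 Tox21 10K compounds were added to HRE-bla ME-180 cells (0.5% dialyzed FBS) and incubated 17 hrs at 37C; ATP-based CellTiter-Glo luminescence then reported cell viability in the same wells.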
A short description of experiment [18]: qHTS assay to identify small molecule agonists of H2AX - cell viability counter screen (AID 1224847; calls by dose curve; note: nearly all actives have a fitted effect of over 30% in size; note: potency is the fitted concentration of half-maximal effect). In short, it runs like this:
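Wild-type CHO-K1 cells (10% FBS medium) were plated overnight at 37C, exposed to compounds at 15 concentrations for 3 hr at 37C (0.76% DMSO final), and viability was read as CellTiter-Glo luminescence after 30 min at room temperature.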

A short description of experiment [19]: qHTS RealTime-Glo MT Cell Viability Assay in HEK293 cells - 32 hour (AID 1224868). Note: nearly all actives have a fitted effect of over 50% in size. Note: potency is the fitted concentration of half-maximal effect. The method in brief:
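Luminescence generated by NanoLuc from substrate produced by living HEK293 cells served as the viability signal. Each value reflects the reading at its stated time point during continuous 40 h compound exposure at 37 C.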

Nuclear receptor subfamily 1 group I member 3 (Homo sapiens), sequence (Q14994 whole entry, looked up): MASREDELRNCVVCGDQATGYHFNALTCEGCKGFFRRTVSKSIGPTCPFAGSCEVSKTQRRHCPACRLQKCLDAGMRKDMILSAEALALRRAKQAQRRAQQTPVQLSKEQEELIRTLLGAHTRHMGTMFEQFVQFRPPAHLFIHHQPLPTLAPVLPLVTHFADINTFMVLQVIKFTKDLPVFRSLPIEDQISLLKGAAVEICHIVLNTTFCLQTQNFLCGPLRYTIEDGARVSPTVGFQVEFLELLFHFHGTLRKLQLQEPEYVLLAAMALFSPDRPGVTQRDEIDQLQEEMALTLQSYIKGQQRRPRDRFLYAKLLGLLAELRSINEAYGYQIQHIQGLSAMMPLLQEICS
Thyrotropin receptor (Homo sapiens), sequence (P16473 whole entry, looked up): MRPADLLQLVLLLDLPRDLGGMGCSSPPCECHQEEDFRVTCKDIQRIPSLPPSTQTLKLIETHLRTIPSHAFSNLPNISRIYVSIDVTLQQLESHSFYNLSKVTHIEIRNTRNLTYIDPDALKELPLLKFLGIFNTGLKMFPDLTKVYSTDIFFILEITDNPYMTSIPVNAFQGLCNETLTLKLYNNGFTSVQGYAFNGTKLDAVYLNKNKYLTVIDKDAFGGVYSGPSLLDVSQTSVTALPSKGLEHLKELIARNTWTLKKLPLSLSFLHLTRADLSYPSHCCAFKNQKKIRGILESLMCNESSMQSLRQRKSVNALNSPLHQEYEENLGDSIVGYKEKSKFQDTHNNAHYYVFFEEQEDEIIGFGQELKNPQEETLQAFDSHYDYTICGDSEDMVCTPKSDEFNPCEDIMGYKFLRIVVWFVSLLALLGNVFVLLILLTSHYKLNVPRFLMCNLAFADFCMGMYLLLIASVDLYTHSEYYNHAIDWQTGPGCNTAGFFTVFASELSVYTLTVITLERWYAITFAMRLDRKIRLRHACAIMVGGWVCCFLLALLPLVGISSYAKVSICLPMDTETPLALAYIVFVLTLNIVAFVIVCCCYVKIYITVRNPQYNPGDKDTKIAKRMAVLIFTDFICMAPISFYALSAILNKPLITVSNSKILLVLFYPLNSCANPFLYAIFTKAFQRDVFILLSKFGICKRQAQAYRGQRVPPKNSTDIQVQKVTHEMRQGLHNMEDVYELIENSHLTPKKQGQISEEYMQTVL
Luciferin 4-monooxygenase (Photinus pyralis), sequence (P08659 whole entry, looked up): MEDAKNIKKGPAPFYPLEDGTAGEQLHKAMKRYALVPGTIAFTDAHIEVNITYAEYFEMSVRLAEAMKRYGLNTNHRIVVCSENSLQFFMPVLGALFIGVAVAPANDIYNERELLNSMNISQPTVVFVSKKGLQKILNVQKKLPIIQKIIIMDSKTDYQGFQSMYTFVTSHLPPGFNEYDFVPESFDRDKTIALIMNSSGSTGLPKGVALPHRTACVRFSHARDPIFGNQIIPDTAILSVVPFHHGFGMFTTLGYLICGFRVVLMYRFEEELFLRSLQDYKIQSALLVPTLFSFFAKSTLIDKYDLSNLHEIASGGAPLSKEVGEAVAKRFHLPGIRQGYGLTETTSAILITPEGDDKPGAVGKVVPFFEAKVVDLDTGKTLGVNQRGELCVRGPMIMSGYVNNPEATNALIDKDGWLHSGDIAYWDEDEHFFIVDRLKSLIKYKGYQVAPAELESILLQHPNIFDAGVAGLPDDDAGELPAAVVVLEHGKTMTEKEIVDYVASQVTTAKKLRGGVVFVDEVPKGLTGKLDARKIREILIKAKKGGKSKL

`CN1CCCCC1CCN1c2ccccc2Sc2ccc(S(C)=O)cc21` (configuration not stated): the Potency entry in experiment [1], in experiment [2], in experiment [3], in [4], in [5] and in experiment [6] was “inactive” in each case. Further, the Potency result in experiment [7] and in experiment [8] was “inactive” each time.
For the compound `C/C=C/C=C/COC(=O)C(C)C`, the Potency entry in experiment [2], in [9], in experiment [10], in experiment [11], in experiment [12] and in [7] was “inactive” throughout.
With `CC[N+](CC)(CC)CCOc1ccc(/C=C/c2ccccc2)cc1`, the Potency result in [1], in experiment [3], in experiment [9], in experiment [10], in [11] and in experiment [13] was “inactive” in each case. The Potency result in experiment [4], in [5], in experiment [12] and in experiment [7] was “inactive” each time. For the same compound, the Potency in [14] is 7.5 µM (active); in [8], 23.9 µM (active). Also, the activity change, positive = activation in experiment [15] (at 42.5 µM (top of the series)) was -43%.
For the compound `Cc1cc(-c2ccc(N=Nc3cc(S(=O)(=O)O)c4ccccc4c3N)c(C)c2)ccc1N=Nc1cc(S(=O)(=O)O)c2ccccc2c1N`, the Potency entry in [1], in experiment [10], in [11], in [13], in experiment [4] and in experiment [17] was “inactive” each time. Moreover, the Potency entry in experiment [5], in [12], in experiment [6], in experiment [7] and in [8] was “inactive” throughout. Also, the Potency in experiment [16] is 12.3 µM (active); in [18] it was 80.4 µM (active); in [14] it was 5.48 µM (active); in experiment [19] it was 2.2 µM (active). The activity change, positive = activation in [15] (at 92.4 µM (top of the series)) is -50.3%.
For the compound `CCc1oc2ccccc2c1C(=O)c1cc(I)c(O)c(I)c1`, the Potency result in [1], in experiment [2], in experiment [3], in experiment [11], in experiment [4] and in [17] was “inactive” in each case. In addition, the Potency entry in experiment [5], in [6], in [19], in experiment [7] and in experiment [8] was “inactive” in each case.
Consider `CCCCCC/C=C\CCCCCCCC(=O)O`, for which the Potency entry in experiment [2], in experiment [3], in experiment [9], in [11], in [4] and in experiment [5] was “inactive” in each case. Moreover, the Potency entry in experiment [6], in experiment [19], in [7] and in [8] was “inactive” in each case.
`CN(C)Cc1cc(C(C)(C)C)c(O)c(C(C)(C)C)c1`: the Potency result in [1], in experiment [2], in experiment [3], in experiment [11], in experiment [13] and in experiment [17] was “inactive” throughout. Also, the Potency result in experiment [5], in experiment [12], in [18], in experiment [6], in experiment [19] and in [7] was “inactive” throughout. For the same compound, the Potency result in experiment [8] is “inactive”. Besides, the activity change, positive = activation in experiment [15] (at 92.4 µM (top of the series)) is -28.5%.
`CCN(CC)C(=O)c1cc(S(=O)(=O)Cc2ccccc2)c(N2CCC(c3ccccc3)CC2)cc1N(CC)CCN(C)C`: the Potency entry in [1], in experiment [13], in [12] and in experiment [7] was “inactive” throughout. The Potency is 21.4 µM (active) in [2]; 24.1 µM (active) in experiment [3]; 21.4 µM (active) in [11]; 10.8 µM (active) in experiment [17]; 31.5 µM (active) in experiment [18]; 21.4 µM (active) in experiment [14]. For the same compound, the Potency in experiment [6] was 17.2 µM (active); in experiment [19] it was 8.61 µM (active); in [8], 13.6 µM (active). Besides, the activity change, positive = activation in experiment [15] (at 42.5 µM (top of the series)) was -79.2%.
`S=C([S-])NCCNC(=S)[S-].S=C([S-])NCCNC(=S)[S-].[Mn+2].[Zn+2]`: in experiment [1], the Potency was 15.5 µM (active). The Potency result in [3], in experiment [11], in [4], in experiment [5], in experiment [12] and in [18] was “inactive” throughout. Moreover, the Potency result in experiment [6], in experiment [7] and in experiment [8] was “inactive” in each case.
